Data on 40 molecules can be found in PubChem BioAssay (NCATS).

Where “and” joins values, the source holds several entries; their conditions need not be identical. Identical values can stand only once. Inconclusive results are not listed. A call without a number means that no potency is given here. Values without a mark were called inactive. Calls of active or inactive are those of the source. Calls follow the shape of the dose curve; as a rule, active = well fitted curve in the direction sought with a large enough effect; inconclusive = small, poorly fitted or top-dose-only effect, or another doubt; inactive = no such curve, though single readings can be large; an effect the other way counts as inactive or inconclusive.

One test deals with Cellular tumor antigen p53 (Homo sapiens) (UniProt P04637). The test can be described thus: Primary qHTS for small molecule compounds that upregulate eGFP-tagged delta133p53alpha (in N-terminal) cells. (AID 2060322). Also: nearly all actives have a fitted effect of over 75% in size. The settings on record: NCI-H358 eGFP-delta133p53alpha fluorescence, 24 h; activation: stronger effect = higher value. The method in brief: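 NCI-H358 cells pre-induced 24 h with 10 ng/ml doxycycline to express N-terminal eGFP-delta133p53alpha, then dosed 24 h at 37C without doxycycline; fixed, Hoechst-stained, GFP intensity by laser scanning cytometry, normalized to DMSO (0%) and 57.5 uM 5-azacytidine (100%).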
Sequence of Cellular tumor antigen p53 (Homo sapiens) (P04637 whole entry, looked up): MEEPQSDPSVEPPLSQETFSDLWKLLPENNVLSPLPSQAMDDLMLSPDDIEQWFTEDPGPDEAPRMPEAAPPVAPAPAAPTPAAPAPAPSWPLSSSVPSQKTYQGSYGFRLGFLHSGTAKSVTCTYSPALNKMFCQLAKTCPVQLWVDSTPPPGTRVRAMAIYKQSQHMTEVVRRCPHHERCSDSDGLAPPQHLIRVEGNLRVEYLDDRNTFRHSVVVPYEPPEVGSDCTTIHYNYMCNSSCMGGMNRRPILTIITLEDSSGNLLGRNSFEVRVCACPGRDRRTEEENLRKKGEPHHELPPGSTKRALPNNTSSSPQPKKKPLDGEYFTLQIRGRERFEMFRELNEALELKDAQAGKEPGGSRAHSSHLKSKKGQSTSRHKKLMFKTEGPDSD
On to `COC(=O)C(N)Cc1ccc(Cl)cc1` (stereo not given), for which the activation was -12%.

As to `CN(C(=O)CCCOc1ccc2[nH]c(=O)ccc2c1)C1CCCCC1`, the activation is -9.21% and -37.7%.

Turning to `Cn1c(=O)[nH]c2ncn(C)c2c1=O`, the activation is -21.1%.

As to `Cc1nc(N=Nc2ccc(C(=O)O)cc2)c(COP(=O)(O)O)c(C=O)c1O`, the activation is -2.63%.

Regarding `N[C@@H](COP(=O)(O)O)C(=O)O`, the activation is -2.51% and -5.8%.

On to `COc1cccc(OC)c1OCCNCC1CSc2ccccc2O1` (stereo not given), for which the activation was 20.5%.

On to `NCCSSCCN`, for which the activation was 43.3%.

On to `O=C(O)c1cc2cc(F)ccc2[nH]1`, for which the activation is -70.8%.

As to `C=C1C[C@@]23CC[C@H]4[C@@](C)(CCC[C@@]4(C)C(=O)O)[C@@H]2CC[C@]1(O)C3`, the activation is 9.04%.

In the case of `Nc1ncnc2c1ncn2C1CCCO1` (stereo not given), the activation was 9.27%.

Turning to `CC(C)(C)[C@]1(O)CCN2C[C@H]3c4ccccc4CCc4cccc(c43)[C@@H]2C1`, the activation was -52.3% and -59.2%.

`O=c1n(CCCN2CCN(c3cccc(Cl)c3)CC2)nc2ccccn12`: the activation is -7.53% and 33.4% and -0.284%.

As to `O=C(O)c1cccnc1C(=O)O`, the activation is -17.2%.

Turning to `Cc1cccc(C)c1OCC(C)N` (stereo not given), the activation is 8.37% and -22.7%.

As for `CNCCCN1c2ccccc2CCc2ccccc21`, the activation was 14.2% and -26.6%.

With `CSc1nc(N)c2ncn([C@@H]3O[C@H](COP(=O)(O)OP(=O)(O)O)C(O)[C@H]3O)c2n1` (stereo not given in full), the activation is -2.39%.

As to `NCCCCC(=O)O`, the activation is -27.1%.

Regarding `N[C@@H](Cc1ccc(O)c(I)c1)C(=O)O`, the activation is -4.51%.

Regarding `CN(C)CCC=C1c2ccccc2CCc2ccccc21`, the activation is -12.6% and -30.9%.

For `O=C(O)c1ccccc1Nc1ccccc1`, the activation is -8.85%.

In the case of `CC(C)Cc1ccc([C@H](C)C(=O)O)cc1`, the activation is -12.1%.

Consider `Nc1nc2[nH]c(=O)cnc2c(=O)[nH]1`, for which the activation was -25.1%.

Take `CC(C)(NS(=O)(=O)c1ccc(Oc2ccc(F)cc2)cc1)C(=O)NO`: the activation was -8.16%.

`Nc1nc2ccc(Cl)cc2n2c(-c3ccccc3)nnc12`: the activation is -21.3%.

Turning to `O=C(CCCN1CCC(O)(c2ccc(Cl)cc2)CC1)c1ccc(F)cc1`, the activation is 37.6% and -8.4%.

Regarding `C[C@@H](CN1CCC(Cc2ccccc2)CC1)[C@@H](O)c1ccc(O)cc1`, the activation was -9.23%.

Regarding `NC(N)=NC(=O)Cc1c(Cl)cccc1Cl`, the activation was -18.6% and -5.21%.

With `CCN(CC)CCCCCCCCOC(=O)c1cc(OC)c(OC)c(OC)c1`, the activation is -40.3%.

For the molecule `C[C@H]1CC2C3CCC4=CC(=O)C=C[C@]4(C)[C@@]3(Cl)[C@@H](O)C[C@]2(C)[C@@]1(O)C(=O)CO` (stereo not given in full), the activation was -21.3%.

Consider `CCCCCCCCCCCCCCSCC(=O)O`, for which the activation was -11%.

Regarding `NC1(C(=O)O)CCCCC1`, the activation was 13.9%.

Turning to `CCCCCCCCCCC/C=C\C(C)(C)/C=C\CCCC(=O)O`, the activation is -22.9%.

With `Clc1cccc(Cl)c1NC1=NCCN1`, the activation was -3.23% and -7.34% and -13.7%.

`CN(C)CCOC(=O)COc1ccc(Cl)cc1`: the activation is -18.4% and -20.3%.

In the case of `c1ccc2c(c1)CC(N1CCN(c3cccc4c3OCCO4)CC1)C2`, the activation was 1.22%.

In the case of `NCCS(=O)O`, the activation is -4.42%.

As for `Nc1ncnc2c1nc(Sc1ccc(Cl)cc1)n2[C@H]1OC2COP(=O)(O)O[C@@H]2C1O` (stereo not given in full), the activation was 27.8%.

Consider `O=C(O)CP(=O)(O)O`, for which the activation is -13% and 17.7%.

`CC(=O)O[C@H]1Cc2ccccc2N(C(N)=O)c2ccccc21`: the activation was 5.86%.

On to `CC1CCN=C(N)S1` (stereo not given), for which the activation was -24.3%.

The target is the same in a further test. The test can be described thus: Primary qHTS for small molecule compounds that upregulate eGFP-tagged delta133p53alpha (in C-terminal) cells. (AID 2060324). The settings on record: NCI-H358 delta133p53alpha-eGFP (C-terminal tag), GFP fluorescence imaging, 24 h; series mostly up to 57.5 µM. An outline of the steps: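 In this qHTS, GFP-tagged delta133p53alpha levels are measured in fixed NCI-H358 cells after 24 h compound exposure at 37 °C. The cells are pre-induced with 100 ng/ml doxycycline, and signal is normalized to DMSO-treated wells as 0%.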
In the case of `COC(=O)C(N)Cc1ccc(Cl)cc1` (stereo not given), the Potency entry is “inactive”.

Turning to `CN(C(=O)CCCOc1ccc2[nH]c(=O)ccc2c1)C1CCCCC1`, the Potency entry was “inactive”.

On to `Cn1c(=O)[nH]c2ncn(C)c2c1=O`, for which the Potency entry is “inactive”.

As to `Cc1nc(N=Nc2ccc(C(=O)O)cc2)c(COP(=O)(O)O)c(C=O)c1O`, the Potency entry is “inactive”.

For the molecule `N[C@@H](COP(=O)(O)O)C(=O)O`, the Potency result was “inactive”.

`COc1cccc(OC)c1OCCNCC1CSc2ccccc2O1` (stereo not given): the Potency result is “inactive”.

As for `NCCSSCCN`, the Potency result was “inactive”.

Consider `O=C(O)c1cc2cc(F)ccc2[nH]1`, for which the Potency entry is “inactive”.

As for `C=C1C[C@@]23CC[C@H]4[C@@](C)(CCC[C@@]4(C)C(=O)O)[C@@H]2CC[C@]1(O)C3`, the Potency entry was “inactive”.

`Nc1ncnc2c1ncn2C1CCCO1` (stereo not given): the Potency result was “inactive”.

As to `CC(C)(C)[C@]1(O)CCN2C[C@H]3c4ccccc4CCc4cccc(c43)[C@@H]2C1`, the Potency result was “inactive”.

`O=c1n(CCCN2CCN(c3cccc(Cl)c3)CC2)nc2ccccn12`: the Potency result was “inactive”.

Take `O=C(O)c1cccnc1C(=O)O`: the Potency entry is “inactive”.

In the case of `Cc1cccc(C)c1OCC(C)N` (stereo not given), the Potency result is “inactive”.

As for `CNCCCN1c2ccccc2CCc2ccccc21`, the Potency entry was “inactive”.

In the case of `CSc1nc(N)c2ncn([C@@H]3O[C@H](COP(=O)(O)OP(=O)(O)O)C(O)[C@H]3O)c2n1` (stereo not given in full), the Potency result is “inactive”.

In the case of `NCCCCC(=O)O`, the Potency entry was “inactive”.

For the molecule `N[C@@H](Cc1ccc(O)c(I)c1)C(=O)O`, the Potency entry is “inactive”.

In the case of `CN(C)CCC=C1c2ccccc2CCc2ccccc21`, the Potency entry was “inactive”.

With `O=C(O)c1ccccc1Nc1ccccc1`, the Potency result is “inactive”.

On to `CC(C)Cc1ccc([C@H](C)C(=O)O)cc1`, for which the Potency result is “inactive”.

Take `Nc1nc2[nH]c(=O)cnc2c(=O)[nH]1`: the Potency entry is “inactive”.

On to `CC(C)(NS(=O)(=O)c1ccc(Oc2ccc(F)cc2)cc1)C(=O)NO`, for which the Potency entry was “inactive”.

Turning to `Nc1nc2ccc(Cl)cc2n2c(-c3ccccc3)nnc12`, the Potency entry was “inactive”.

As for `O=C(CCCN1CCC(O)(c2ccc(Cl)cc2)CC1)c1ccc(F)cc1`, the Potency result is “inactive”.

On to `C[C@@H](CN1CCC(Cc2ccccc2)CC1)[C@@H](O)c1ccc(O)cc1`, for which the Potency entry was “inactive”.

Take `NC(N)=NC(=O)Cc1c(Cl)cccc1Cl`: the Potency result was “inactive”.

For the molecule `CCN(CC)CCCCCCCCOC(=O)c1cc(OC)c(OC)c(OC)c1`, the Potency entry was “inactive”.

In the case of `C[C@H]1CC2C3CCC4=CC(=O)C=C[C@]4(C)[C@@]3(Cl)[C@@H](O)C[C@]2(C)[C@@]1(O)C(=O)CO` (stereo not given in full), the Potency entry was “inactive”.

As for `CCCCCCCCCCCCCCSCC(=O)O`, the Potency result was “inactive”.

For `NC1(C(=O)O)CCCCC1`, the Potency result was “inactive”.

As to `CCCCCCCCCCC/C=C\C(C)(C)/C=C\CCCC(=O)O`, the Potency entry is “inactive”.

Turning to `Clc1cccc(Cl)c1NC1=NCCN1`, the Potency result is “inactive”.

For `CN(C)CCOC(=O)COc1ccc(Cl)cc1`, the Potency result is “inactive”.

Take `c1ccc2c(c1)CC(N1CCN(c3cccc4c3OCCO4)CC1)C2`: the Potency result was “inactive”.

On to `NCCS(=O)O`, for which the Potency result is “inactive”.

For `Nc1ncnc2c1nc(Sc1ccc(Cl)cc1)n2[C@H]1OC2COP(=O)(O)O[C@@H]2C1O` (stereo not given in full), the Potency result is “inactive”.

On to `O=C(O)CP(=O)(O)O`, for which the Potency result was “inactive”.

Turning to `CC(=O)O[C@H]1Cc2ccccc2N(C(N)=O)c2ccccc21`, the Potency entry is “inactive”.

On to `CC1CCN=C(N)S1` (stereo not given), for which the Potency result is “inactive”.
